ELG1 repair inh = qHTS screen for small molecules that inhibit ELG1-dependent DNA repair in human embryonic kidney (HEK293T) cells expressing luciferase-tagged ELG1 | HEK293T ELG1-luciferase reporter, luminescence, 16 h; DNA damage induced by 5-fluorouridine | Potency, µM (titrated, usually from 46.1 µM), most hits filed as inhibitors | actives 2.3% (n = 330,000) | AID 504467, 2011; further: nearly all actives have a fitted effect of over 55% in size
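Luminescence from the luciferase reporter, measured 30 min after ONE-Glo reagent at room temperature, was the read-out. Beforehand, 2,000 cells per well were exposed for 16 hr at 37 °C to 5-fluorouridine together with compound or vehicle.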
MCF10A rereplic = A quantitative high throughput screen for small molecules that induce DNA re-replication in MCF 10a normal breast cells | Potency, µM (doses to about 46.1 µM), usual class: activators | AID 624296, 2012 | actives 2.9% (n = 350,000) | MCF 10A DNA re-replication, Hoechst nuclear intensity, 48 h; further: nearly all actives have a fitted effect of over 50% in size
SW480 rereplic = A quantitative high throughput screen for small molecules that induce DNA re-replication in SW480 colon adenocarcinoma cells; Potency, µM (top dose mostly 46.1 µM), most hits filed as activators; actives 1.8% (n = 340,000); SW480 DNA re-replication, Hoechst DNA content imaging, 48 h; further: nearly all actives have a fitted effect of over 55% in size
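Per well, 250 cells were exposed to pinned compound for 48 hr. Nuclear DNA was visualised with Hoechst (40 min, 37 C) and total object intensity recorded by fluorescence scanning.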
KB-3-1 tox = qHTS assay for MDR1-selective chemotherapeutics: Primary screen using the parental adenocarcinoma cell KB-3-1; KB-3-1 viability, CellTiter-Glo ATP luminescence, 72 h; Potency, µM (series often up to 46.1 µM), usual class: cytotoxic; actives 1.4% (n = 400,000); further: nearly all actives have a fitted effect of over 60% in size
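Parental KB-3-1 viability, qHTS format: 72 h compound exposure, 37 °C; CellTiter-Glo; media-only wells and DMSO plates as controls; concentration-effect fits on corrected data.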
KB-V1 MDR tox = qHTS assay for MDR1-selective chemotherapeutics: Primary screen using the drug-selected MDR subline cells KB-V1 | KB-V1 MDR cells viability, CellTiter-Glo, 72 h | Potency, µM (titrated, usually from 46.1 µM), most hits filed as cytotoxic | actives 3.4% (n = 400,000) | AID 1347076, 2019; further: nearly all actives have a fitted effect of over 60% in size
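qHTS viability screen in drug-selected KB-V1 MDR cells: 72 h compound treatment at 37 degrees C, ATP luminescence end point.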
Large screens that a line does not name were inactive; ! = not confirmed by another sample. The list is not random: actives were taken first. Their share in the collection is about 8.1%. The call rests on the fitted dose curve; in most records, active means well fitted curve in the direction sought with a large enough effect; inconclusive means small, poorly fitted or top-dose-only effect, or another doubt; inactive means no such curve, though single readings can be large; an effect the other way counts as inactive or inconclusive.

S=C(N/N=C1\CCc2ccccc21)NC1CCCCC1	ELG1 repair inh inconclusive, MCF10A rereplic inconclusive
CC(C)N1C(=O)/C(=C/c2nc3ccccc3c(=O)n2-c2ccccc2)c2ccccc21	ELG1 repair inh 20.6µM, MCF10A rereplic 16.4µM, SW480 rereplic inconclusive, KB-3-1 tox inconclusive, KB-V1 MDR tox inconclusive
COc1ccc2nc(C)cc(N/N=C/c3cccc(OC)c3O)c2c1	MCF10A rereplic inconclusive, SW480 rereplic inconclusive, KB-V1 MDR tox inconclusive
Cc1cccc(C(=O)NCC(=O)OCC(=O)c2cc(C)n(CC3CCCO3)c2C)c1 (stereo unspecified)	ELG1 repair inh inconclusive
O=C(Cc1cccc(C(F)(F)F)c1)Nc1ccccc1	none
O=C(O)Cc1sc(Nc2cccc3ccccc23)nc1-c1ccccc1	none
CN(C)C(=O)N1CCC(C(=O)NC2CCCCCCC2)CC1	MCF10A rereplic inconclusive, SW480 rereplic 8.2µM
COc1ccccc1N(CC(O)COc1ccc(C)cc1)S(=O)(=O)c1ccccc1 (stereo unspecified)	ELG1 repair inh inconclusive, MCF10A rereplic inconclusive, KB-V1 MDR tox inconclusive
Cc1c(Cl)cccc1Nc1nc(N)nc(CSc2ncccn2)n1	ELG1 repair inh inconclusive, SW480 rereplic inconclusive, KB-V1 MDR tox 18.4µM
O=C(c1ccccc1)C1CN(c2ccccc2)CC1c1ccc(Cl)cc1 (stereo unspecified)	none
CC(NCC(O)COc1ccc2ccccc2c1)c1ccccc1 (stereo unspecified)	MCF10A rereplic inconclusive, SW480 rereplic 23µM, KB-3-1 tox inconclusive, KB-V1 MDR tox inconclusive
COc1ccc(OC)c(Nc2nc(NCc3ccco3)c3ccccc3n2)c1	ELG1 repair inh inconclusive, MCF10A rereplic inconclusive, SW480 rereplic inconclusive, KB-V1 MDR tox inconclusive
O=C(Cn1cnc2cc([N+](=O)[O-])ccc2c1=O)Nc1ccc2c(c1)CCC2	none
COc1ccc(/C=N/Nc2cc(C)nc3ccc(Br)cc23)cc1	ELG1 repair inh inconclusive, MCF10A rereplic 11.6µM, SW480 rereplic 16.4µM, KB-3-1 tox inconclusive, KB-V1 MDR tox 16.4µM
C/C(=N/Nc1nc(-c2ccccc2)cc(-c2ccccc2)n1)c1ccc(N)cc1	ELG1 repair inh 8.2µM (no result: MCF10A rereplic, SW480 rereplic, KB-3-1 tox, KB-V1 MDR tox)
O=C(N/N=C/c1ccccc1Cl)c1[nH]c2ccc(Br)cc2c1-c1ccccc1	MCF10A rereplic inconclusive, SW480 rereplic inconclusive, KB-3-1 tox inconclusive, KB-V1 MDR tox 5.8µM
O=C(CN1C(=O)COc2ccccc21)NCCCN1CCOCC1	KB-V1 MDR tox inconclusive
CCC1CCCCN1Cc1nc2c(c(=O)n(C)c(=O)n2C)n1Cc1ccccc1 (stereo unspecified)	ELG1 repair inh inconclusive, KB-V1 MDR tox inconclusive
C/C(=N/NC(=O)c1ccco1)c1cccc(NC(=O)c2ccc(C)o2)c1	none
CCOC(=O)C(C)Sc1nc2c(cnn2-c2ccc(C)cc2)c(=O)[nH]1 (stereo unspecified)	ELG1 repair inh inconclusive, MCF10A rereplic inconclusive, KB-3-1 tox inconclusive, KB-V1 MDR tox inconclusive
Cc1ccccc1C(=O)N/N=C1/SCC(=O)N1Cc1ccc2c(c1)OCO2	none
Cn1cc(Cl)c(C(=O)Nc2nc3ccccc3s2)n1	ELG1 repair inh inconclusive, KB-V1 MDR tox 18µM
COc1cc2nc(N3CCN(C(=O)C4COc5ccccc5O4)CC3)nc(N)c2cc1OC (stereo unspecified)	ELG1 repair inh inconclusive, MCF10A rereplic 14.6µM!, SW480 rereplic 20.6µM!
Cc1ccc(C(=O)Nc2cccc(C(=O)NCc3ccccc3)c2)cc1	ELG1 repair inh inconclusive, MCF10A rereplic inconclusive, KB-3-1 tox 8.2µM, KB-V1 MDR tox 4.6µM
CC1CCc2c(C(=O)Nc3ccc(OC(F)(F)F)cc3)csc2C1 (stereo unspecified)	MCF10A rereplic inconclusive (no result: SW480 rereplic)
O=C(NCc1ccco1)c1ccc(COc2cccc3ccccc23)cc1	SW480 rereplic inconclusive, KB-V1 MDR tox 21µM
COc1cc([N+](=O)[O-])cc(/C=N/NC(=O)C(C)Nc2ccccc2C)c1O (stereo unspecified)	ELG1 repair inh inconclusive, MCF10A rereplic 1.6µM, SW480 rereplic inconclusive, KB-3-1 tox inconclusive, KB-V1 MDR tox 12µM
Cc1ccc2nc(N3C(=O)CNC3=S)sc2c1	ELG1 repair inh inconclusive, MCF10A rereplic 18µM, SW480 rereplic inconclusive, KB-3-1 tox inconclusive, KB-V1 MDR tox inconclusive
COc1ccc(CCNC(=O)CN(C2CCCCC2)S(C)(=O)=O)cc1OC	KB-V1 MDR tox inconclusive
COCc1cc(C)nc(SCc2ccc(F)cc2)c1C#N	none
Nc1ccc(Cl)cc1C(=O)c1ccc[nH]1	none (no result: ELG1 repair inh, MCF10A rereplic, SW480 rereplic)
Cc1ccc(NC(=O)CN2c3cccc4cccc(c34)S2(=O)=O)cc1S(=O)(=O)N1CCOCC1	ELG1 repair inh inconclusive, SW480 rereplic inconclusive, KB-3-1 tox inconclusive, KB-V1 MDR tox 3.7µM
CCOCN(C(=O)Cn1c(COC)nc2ccccc21)c1c(C)cccc1CC	none
O=C(NCC(=O)N(c1cccc(F)c1)C(C(=O)NC1CCCC1)c1cccnc1)c1cccs1 (stereo unspecified)	none
CC(NC(=O)c1ccc([N+](=O)[O-])cc1[N+](=O)[O-])c1ccc(-c2ccccc2)cc1 (stereo unspecified)	KB-V1 MDR tox inconclusive
CC(=O)c1c(C)[nH]c(C(=O)OCCOc2ccccc2)c1C	ELG1 repair inh inconclusive, KB-3-1 tox inconclusive, KB-V1 MDR tox 6.51µM
CCNS(=O)(=O)c1ccc2c(c1)NCC2	SW480 rereplic 5.8µM
COc1ccc(Nc2nc(-c3cc4cccc(OC)c4oc3=O)cs2)cc1	ELG1 repair inh inconclusive, MCF10A rereplic inconclusive
CC(=O)NC12CC3CC(C1)CC(C(=O)Nc1cccc(S(=O)(=O)N4CCCCCC4)c1)(C3)C2	KB-V1 MDR tox 15µM (no result: ELG1 repair inh)
Cc1ccccc1-c1ncc(CN2CCN(C3CCCC3)C(CCO)C2)cn1 (stereo unspecified)	none
COc1ccc(C(=O)/C=C/c2ccc(O)cc2)c(O)c1CC=C(C)C	MCF10A rereplic 23µM
COc1nc(OC)nc(N2CCCCCC2)n1	MCF10A rereplic 21µM
C=CCn1c(=O)c2c3c(sc2n2c(Nc4ccc(C(=O)OCC)cc4)nnc12)CCCC3	SW480 rereplic 13µM
CCN(CC)C(=O)/C(=C\c1cccc([N+](=O)[O-])c1)NC(=O)c1ccco1	KB-V1 MDR tox 13µM
CC(=O)c1ccc(C(=O)N(CCCN(C)C)c2nc3c(C)c(C)ccc3s2)cc1	none (no result: ELG1 repair inh, MCF10A rereplic, SW480 rereplic)
Cc1ccc(CCC(=O)Nc2ccccc2F)s1	ELG1 repair inh inconclusive
O=C(Nc1cccc(C(F)(F)F)c1)c1sc(Cl)nc1C(F)(F)F	ELG1 repair inh inconclusive, MCF10A rereplic 21µM
Cc1nn(Cc2ccc(Cl)c(Cl)c2)c(C)c1NC(=O)c1sc2ccccc2c1Cl	ELG1 repair inh inconclusive, MCF10A rereplic inconclusive, KB-3-1 tox inconclusive, KB-V1 MDR tox inconclusive
